Drawing on paper PMC7862700, “An all-to-all approach to the identification of sequence-specific readers for epigenetic DNA modifications on cytosine”, this text covers binding signal for one sequence.

Common to all, as to experiment: DAPPL (digital affinity profiling via proximity ligation, sequencing); 10 mM Tris-HCl pH 7.5, 50 mM NaCl, 1 mM DTT, 4% glycerol, room temperature, 30 min; GST-TFs on glutathione beads, 16-mer random dsDNA library, 0.1% formaldehyde crosslink after washing; high values mean tight binding
One assay addresses T1, FLI1 (Homo sapiens, UniProt Q01543 1-452).
T1 sequence: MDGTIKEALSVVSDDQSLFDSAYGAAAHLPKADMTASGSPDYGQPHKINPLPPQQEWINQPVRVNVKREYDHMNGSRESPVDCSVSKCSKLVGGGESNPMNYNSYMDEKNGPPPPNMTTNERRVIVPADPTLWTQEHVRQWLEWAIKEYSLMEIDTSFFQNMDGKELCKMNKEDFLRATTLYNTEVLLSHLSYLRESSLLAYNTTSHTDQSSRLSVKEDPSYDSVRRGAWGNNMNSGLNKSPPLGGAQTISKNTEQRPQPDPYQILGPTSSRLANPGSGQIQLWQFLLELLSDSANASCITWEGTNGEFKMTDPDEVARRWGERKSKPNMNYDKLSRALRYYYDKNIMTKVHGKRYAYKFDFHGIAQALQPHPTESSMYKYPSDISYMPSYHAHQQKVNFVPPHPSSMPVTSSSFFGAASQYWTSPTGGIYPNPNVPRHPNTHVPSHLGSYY
Conditions: protein: recombinant; tags: N-terminal GST; dsDNA, one strand shown. In a few lines:
(§1)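 The binding signal reported is, for every hexamer, its read frequency for a factor over its read frequency for the tag-only sample. Reads came from pools of yeast-expressed, GST-fused human transcription factors on glutathione beads, barcoded with DNA and mixed with that sample, which were incubated with 200 nmole of a random double-stranded 16-mer DNA library in Tris/NaCl/DTT/glycerol buffer at room temperature for 30 min. After washing, the pools were crosslinked with 0.1% formaldehyde, proximity-ligated with BsaI/T4 ligase for 1 h at 37 °C, PCR-amplified and sequenced on an Illumina NextSeq500.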

The target in another assay is T2, ELK1 (Homo sapiens, UniProt P19419 1-428).
T2 sequence: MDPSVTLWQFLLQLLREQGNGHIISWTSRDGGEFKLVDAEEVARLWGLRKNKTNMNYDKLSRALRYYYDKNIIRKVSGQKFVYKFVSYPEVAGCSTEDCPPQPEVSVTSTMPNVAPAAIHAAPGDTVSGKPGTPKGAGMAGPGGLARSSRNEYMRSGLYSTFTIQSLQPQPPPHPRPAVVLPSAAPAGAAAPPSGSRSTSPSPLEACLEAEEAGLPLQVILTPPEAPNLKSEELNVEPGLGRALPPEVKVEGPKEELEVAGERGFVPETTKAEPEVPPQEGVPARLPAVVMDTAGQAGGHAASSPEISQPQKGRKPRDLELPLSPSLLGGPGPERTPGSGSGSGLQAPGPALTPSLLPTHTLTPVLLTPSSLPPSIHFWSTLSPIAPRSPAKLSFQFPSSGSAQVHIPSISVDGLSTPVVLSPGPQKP
To be noted: protein: recombinant; tags: N-terminal GST; dsDNA, one strand shown. In a few lines:
as §1

Another assay addresses T3, GABPA (Homo sapiens, UniProt Q06546 1-454).
T3 sequence: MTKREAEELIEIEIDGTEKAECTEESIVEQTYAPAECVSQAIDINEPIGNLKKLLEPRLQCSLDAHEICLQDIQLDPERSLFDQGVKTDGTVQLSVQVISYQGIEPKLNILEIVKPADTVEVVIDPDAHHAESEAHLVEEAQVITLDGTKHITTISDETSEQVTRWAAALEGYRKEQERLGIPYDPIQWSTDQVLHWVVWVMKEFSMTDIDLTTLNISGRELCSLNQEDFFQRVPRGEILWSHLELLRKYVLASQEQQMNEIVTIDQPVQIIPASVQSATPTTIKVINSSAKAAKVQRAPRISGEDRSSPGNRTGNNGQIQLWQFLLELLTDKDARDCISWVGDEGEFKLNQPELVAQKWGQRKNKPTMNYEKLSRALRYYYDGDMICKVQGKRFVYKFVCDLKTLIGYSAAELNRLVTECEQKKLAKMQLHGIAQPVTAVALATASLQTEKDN
Conditions: protein: recombinant; tags: N-terminal GST; dsDNA, one strand shown. In short, it runs like this:
as §1

A further assay deals with T4, ERG (Homo sapiens, UniProt P11308 1-479).
T4 sequence: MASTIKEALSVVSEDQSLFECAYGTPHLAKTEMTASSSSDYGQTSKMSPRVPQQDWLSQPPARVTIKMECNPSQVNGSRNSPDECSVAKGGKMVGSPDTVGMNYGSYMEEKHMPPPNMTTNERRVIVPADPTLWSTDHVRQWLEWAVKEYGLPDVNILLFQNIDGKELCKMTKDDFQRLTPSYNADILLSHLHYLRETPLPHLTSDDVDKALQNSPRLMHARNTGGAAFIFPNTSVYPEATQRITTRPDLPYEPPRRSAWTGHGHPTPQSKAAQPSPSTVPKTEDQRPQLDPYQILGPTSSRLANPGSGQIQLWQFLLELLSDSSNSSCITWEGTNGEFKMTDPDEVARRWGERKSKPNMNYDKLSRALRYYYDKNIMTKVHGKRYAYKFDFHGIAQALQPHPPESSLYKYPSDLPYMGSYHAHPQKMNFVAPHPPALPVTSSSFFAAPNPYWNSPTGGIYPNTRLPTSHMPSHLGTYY
To be noted: protein: recombinant; tags: N-terminal GST; dsDNA, one strand shown. In short, it runs like this: as §1

For another assay, the target named is ELF1 (Homo sapiens, UniProt P32519 1-619). Conditions: protein: recombinant; tags: N-terminal GST; dsDNA, one strand shown. In short, it runs like this:
as §1

The target of another assay is T5, EHF (Homo sapiens, UniProt Q9NZC4 1-300).
T5 sequence: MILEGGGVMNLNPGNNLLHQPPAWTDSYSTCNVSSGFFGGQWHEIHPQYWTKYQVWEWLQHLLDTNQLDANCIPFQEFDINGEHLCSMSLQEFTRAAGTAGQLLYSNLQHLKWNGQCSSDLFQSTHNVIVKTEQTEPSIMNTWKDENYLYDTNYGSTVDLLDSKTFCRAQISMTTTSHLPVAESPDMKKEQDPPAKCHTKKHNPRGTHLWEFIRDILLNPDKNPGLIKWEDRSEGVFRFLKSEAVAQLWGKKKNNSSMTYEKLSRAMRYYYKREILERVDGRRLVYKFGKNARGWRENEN
To be noted: protein: recombinant; tags: N-terminal GST; dsDNA, one strand shown. In a few lines: as §1

A further assay concerns the target SPI1 (Homo sapiens, UniProt P17947 1-270). To be noted: protein: recombinant; tags: N-terminal GST; dsDNA, one strand shown. In a few lines: as §1
A further assay has as its target SPIB (Homo sapiens, UniProt Q01892 1-262). Conditions: protein: recombinant; tags: N-terminal GST; dsDNA, one strand shown. In a few lines:
as §1

Another assay has as its target T6, ELK3 (Homo sapiens, UniProt P41970 1-407).
T6 sequence: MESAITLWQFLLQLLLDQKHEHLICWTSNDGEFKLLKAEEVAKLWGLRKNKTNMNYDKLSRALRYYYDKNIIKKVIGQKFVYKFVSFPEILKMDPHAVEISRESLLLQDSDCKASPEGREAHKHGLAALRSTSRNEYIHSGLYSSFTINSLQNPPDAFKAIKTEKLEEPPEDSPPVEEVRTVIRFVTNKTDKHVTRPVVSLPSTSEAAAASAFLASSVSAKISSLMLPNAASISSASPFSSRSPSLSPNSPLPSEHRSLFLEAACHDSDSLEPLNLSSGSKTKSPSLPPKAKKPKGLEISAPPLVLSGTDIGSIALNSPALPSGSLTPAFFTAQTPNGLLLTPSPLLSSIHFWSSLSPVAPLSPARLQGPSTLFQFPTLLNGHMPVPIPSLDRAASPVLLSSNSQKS
Conditions: protein: recombinant; tags: N-terminal GST; dsDNA, one strand shown. In short, it runs like this:
as §1

The target of the next assay is T7, FEV (Homo sapiens, UniProt Q99581 1-238).
T7 sequence: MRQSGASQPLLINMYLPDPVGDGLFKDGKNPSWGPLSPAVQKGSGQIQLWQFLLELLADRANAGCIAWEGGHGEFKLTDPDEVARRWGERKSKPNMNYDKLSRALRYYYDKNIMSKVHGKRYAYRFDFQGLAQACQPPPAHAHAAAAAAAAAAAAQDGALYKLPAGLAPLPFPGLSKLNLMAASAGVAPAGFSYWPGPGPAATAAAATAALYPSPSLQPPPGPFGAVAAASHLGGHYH
Conditions: protein: recombinant; tags: N-terminal GST; dsDNA, one strand shown. In a few lines: as §1

A further assay deals with ETV5 (Homo sapiens, UniProt P41161 1-510). To be noted: protein: recombinant; tags: N-terminal GST; dsDNA, one strand shown. In short, it runs like this:
as §1

The target in the next assay is HSF1 (Homo sapiens, UniProt Q00613 1-529). To be noted: protein: recombinant; tags: N-terminal GST; chain copies: 3; dsDNA, one strand shown. In short, it runs like this:
as §1

The target of another assay is T8, SPIC (Homo sapiens, UniProt Q8N5J4 1-248).
T8 sequence: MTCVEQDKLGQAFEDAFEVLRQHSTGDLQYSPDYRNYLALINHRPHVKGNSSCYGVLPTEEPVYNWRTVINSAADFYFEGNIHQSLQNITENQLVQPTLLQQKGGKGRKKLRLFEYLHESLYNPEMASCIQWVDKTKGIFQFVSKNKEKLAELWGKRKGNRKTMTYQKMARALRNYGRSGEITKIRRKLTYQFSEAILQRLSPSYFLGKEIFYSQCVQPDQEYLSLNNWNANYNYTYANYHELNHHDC
To be noted: protein: recombinant; tags: N-terminal GST; dsDNA, one strand shown. In a few lines: as §1

The target of the next assay is ELF4 (Homo sapiens, UniProt Q99607 1-663). To be noted: protein: recombinant; tags: N-terminal GST; dsDNA, one strand shown. In a few lines: as §1
The target of the next assay is T9, ELK4 (Homo sapiens, UniProt P28324-2 1-405).
T9 sequence: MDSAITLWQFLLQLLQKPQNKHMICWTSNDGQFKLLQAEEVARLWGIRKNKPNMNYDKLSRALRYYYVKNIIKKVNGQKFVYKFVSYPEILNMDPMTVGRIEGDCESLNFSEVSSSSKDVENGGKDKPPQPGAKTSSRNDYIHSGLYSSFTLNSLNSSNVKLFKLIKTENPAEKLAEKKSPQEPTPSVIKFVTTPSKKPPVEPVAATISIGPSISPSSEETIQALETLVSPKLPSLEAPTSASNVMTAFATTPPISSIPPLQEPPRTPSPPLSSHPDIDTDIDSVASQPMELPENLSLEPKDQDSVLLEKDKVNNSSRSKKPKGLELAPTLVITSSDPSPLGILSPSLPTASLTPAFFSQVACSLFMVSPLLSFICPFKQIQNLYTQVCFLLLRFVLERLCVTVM
Conditions: protein: recombinant; tags: N-terminal GST; dsDNA, one strand shown. In short, it runs like this: as §1

Another assay deals with T10, ETV2 (Homo sapiens, UniProt O00321 1-342).
T10 sequence: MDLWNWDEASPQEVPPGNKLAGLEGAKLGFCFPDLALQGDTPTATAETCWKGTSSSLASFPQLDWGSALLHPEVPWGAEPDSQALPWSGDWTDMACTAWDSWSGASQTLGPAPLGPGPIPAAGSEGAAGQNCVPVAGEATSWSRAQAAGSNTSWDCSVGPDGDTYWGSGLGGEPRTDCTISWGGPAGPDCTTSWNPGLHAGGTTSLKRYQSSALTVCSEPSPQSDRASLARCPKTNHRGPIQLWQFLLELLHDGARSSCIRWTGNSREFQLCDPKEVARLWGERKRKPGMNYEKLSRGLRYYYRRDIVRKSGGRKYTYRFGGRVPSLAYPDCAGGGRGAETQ
Conditions: protein: recombinant; tags: N-terminal GST; dsDNA, one strand shown. In short, it runs like this:
as §1

The target in another assay is CRX (Homo sapiens, UniProt O43186 1-299). Conditions: protein: recombinant; tags: N-terminal GST; dsDNA, one strand shown. In a few lines:
as §1

The target of a further assay is ETV1 (Homo sapiens, UniProt P50549 1-477). To be noted: protein: recombinant; tags: N-terminal GST; dsDNA, one strand shown. In short, it runs like this:
as §1

ELF4, sequence (Q99607 whole entry): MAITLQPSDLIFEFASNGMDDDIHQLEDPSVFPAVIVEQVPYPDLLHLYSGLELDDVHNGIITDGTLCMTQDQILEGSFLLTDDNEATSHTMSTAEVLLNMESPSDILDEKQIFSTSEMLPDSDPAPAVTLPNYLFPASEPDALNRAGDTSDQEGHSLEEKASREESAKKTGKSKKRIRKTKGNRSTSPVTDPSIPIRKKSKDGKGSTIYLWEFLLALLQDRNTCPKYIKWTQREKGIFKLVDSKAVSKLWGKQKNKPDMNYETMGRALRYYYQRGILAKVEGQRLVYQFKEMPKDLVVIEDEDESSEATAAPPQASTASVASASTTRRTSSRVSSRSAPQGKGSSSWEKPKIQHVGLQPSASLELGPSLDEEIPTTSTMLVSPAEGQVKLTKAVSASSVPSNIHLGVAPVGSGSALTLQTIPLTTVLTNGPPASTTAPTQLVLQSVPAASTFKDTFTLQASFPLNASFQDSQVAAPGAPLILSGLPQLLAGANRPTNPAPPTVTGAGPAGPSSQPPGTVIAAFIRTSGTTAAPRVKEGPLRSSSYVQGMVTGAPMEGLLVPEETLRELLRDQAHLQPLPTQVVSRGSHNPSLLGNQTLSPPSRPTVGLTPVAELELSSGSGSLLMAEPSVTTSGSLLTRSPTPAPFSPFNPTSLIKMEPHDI
CRX, sequence (O43186 whole entry): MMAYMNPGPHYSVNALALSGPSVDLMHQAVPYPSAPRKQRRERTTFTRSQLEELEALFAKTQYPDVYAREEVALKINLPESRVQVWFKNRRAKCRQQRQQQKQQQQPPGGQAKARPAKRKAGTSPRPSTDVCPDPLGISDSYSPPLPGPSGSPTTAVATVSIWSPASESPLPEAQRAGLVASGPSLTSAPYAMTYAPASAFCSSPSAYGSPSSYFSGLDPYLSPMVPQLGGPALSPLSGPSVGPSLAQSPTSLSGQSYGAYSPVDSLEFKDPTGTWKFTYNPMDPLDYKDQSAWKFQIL
SPIB, sequence (Q01892 whole entry): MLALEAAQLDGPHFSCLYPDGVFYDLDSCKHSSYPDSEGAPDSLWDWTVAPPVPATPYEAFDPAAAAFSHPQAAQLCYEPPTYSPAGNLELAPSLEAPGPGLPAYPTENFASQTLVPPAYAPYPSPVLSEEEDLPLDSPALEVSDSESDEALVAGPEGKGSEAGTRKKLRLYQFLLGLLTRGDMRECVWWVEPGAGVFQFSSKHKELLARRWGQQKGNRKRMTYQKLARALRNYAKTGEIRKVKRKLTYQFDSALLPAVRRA
HSF1, sequence (Q00613 whole entry): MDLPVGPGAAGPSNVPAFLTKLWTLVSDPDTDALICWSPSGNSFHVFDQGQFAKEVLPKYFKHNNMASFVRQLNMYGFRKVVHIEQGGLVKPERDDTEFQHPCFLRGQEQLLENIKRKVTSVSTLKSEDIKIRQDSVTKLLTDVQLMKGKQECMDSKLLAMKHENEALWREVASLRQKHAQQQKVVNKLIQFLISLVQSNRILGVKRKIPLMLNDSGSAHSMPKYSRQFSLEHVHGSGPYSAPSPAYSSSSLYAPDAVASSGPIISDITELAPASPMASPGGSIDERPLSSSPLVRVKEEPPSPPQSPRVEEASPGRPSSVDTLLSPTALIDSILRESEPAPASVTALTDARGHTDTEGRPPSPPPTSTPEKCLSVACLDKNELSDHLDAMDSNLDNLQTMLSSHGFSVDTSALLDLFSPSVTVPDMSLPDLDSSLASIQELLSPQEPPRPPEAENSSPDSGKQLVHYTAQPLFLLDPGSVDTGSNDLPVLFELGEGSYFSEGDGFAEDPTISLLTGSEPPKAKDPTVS
ETV5, sequence (P41161 whole entry): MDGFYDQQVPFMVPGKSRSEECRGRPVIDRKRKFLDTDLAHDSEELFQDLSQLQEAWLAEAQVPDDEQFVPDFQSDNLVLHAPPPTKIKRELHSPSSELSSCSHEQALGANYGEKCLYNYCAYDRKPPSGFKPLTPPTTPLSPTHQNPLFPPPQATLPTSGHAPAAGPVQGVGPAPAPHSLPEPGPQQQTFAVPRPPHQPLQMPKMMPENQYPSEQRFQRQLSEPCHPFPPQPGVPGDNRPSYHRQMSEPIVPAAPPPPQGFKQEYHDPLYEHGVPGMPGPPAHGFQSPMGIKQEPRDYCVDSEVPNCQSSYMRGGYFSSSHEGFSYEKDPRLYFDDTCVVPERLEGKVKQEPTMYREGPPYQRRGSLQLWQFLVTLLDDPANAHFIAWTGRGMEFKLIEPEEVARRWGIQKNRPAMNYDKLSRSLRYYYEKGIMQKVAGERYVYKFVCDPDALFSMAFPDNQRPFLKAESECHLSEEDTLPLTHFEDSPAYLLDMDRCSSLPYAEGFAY
ETV1, sequence (P50549 whole entry): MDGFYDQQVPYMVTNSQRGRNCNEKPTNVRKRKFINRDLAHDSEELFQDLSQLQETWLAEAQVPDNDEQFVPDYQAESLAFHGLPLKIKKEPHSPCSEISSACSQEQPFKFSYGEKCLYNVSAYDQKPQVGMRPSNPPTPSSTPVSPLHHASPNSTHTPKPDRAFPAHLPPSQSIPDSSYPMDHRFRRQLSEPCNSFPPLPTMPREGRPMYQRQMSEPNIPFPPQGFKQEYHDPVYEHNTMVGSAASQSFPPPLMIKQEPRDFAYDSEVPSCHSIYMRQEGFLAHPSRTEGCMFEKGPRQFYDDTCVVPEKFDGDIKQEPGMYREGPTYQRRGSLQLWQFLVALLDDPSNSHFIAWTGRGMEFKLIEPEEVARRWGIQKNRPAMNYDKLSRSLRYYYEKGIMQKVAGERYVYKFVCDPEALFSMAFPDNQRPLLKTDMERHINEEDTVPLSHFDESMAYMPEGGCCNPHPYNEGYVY
ELF1, sequence (P32519 whole entry): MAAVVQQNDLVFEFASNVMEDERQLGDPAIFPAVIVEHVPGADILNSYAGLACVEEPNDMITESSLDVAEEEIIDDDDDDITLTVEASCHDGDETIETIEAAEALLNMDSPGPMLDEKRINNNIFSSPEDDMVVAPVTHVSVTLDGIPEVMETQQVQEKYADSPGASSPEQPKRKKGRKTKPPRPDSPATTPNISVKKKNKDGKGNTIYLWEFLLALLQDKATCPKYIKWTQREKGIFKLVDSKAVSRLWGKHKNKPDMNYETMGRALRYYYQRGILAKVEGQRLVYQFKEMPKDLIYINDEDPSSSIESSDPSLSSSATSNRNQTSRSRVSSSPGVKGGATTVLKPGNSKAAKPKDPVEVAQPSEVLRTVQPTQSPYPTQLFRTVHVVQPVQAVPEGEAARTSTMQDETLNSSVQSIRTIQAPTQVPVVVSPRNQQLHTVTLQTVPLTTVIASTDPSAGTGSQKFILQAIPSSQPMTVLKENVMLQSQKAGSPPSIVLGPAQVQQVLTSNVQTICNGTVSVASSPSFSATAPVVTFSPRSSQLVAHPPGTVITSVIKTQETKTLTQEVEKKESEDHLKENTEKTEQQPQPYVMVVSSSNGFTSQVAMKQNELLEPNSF

With AGCCTA, the binding signal was 1.06 fold enrichment (6-mer frequency, TF over GST control) in the assay with FLI1; 1.05 fold enrichment (6-mer frequency, TF over GST control) with ELK1; 1.12 fold enrichment (6-mer frequency, TF over GST control) with GABPA; 1.08 fold enrichment (6-mer frequency, TF over GST control) with ERG; 1.1 fold enrichment (6-mer frequency, TF over GST control) with ELF1; 1.04 fold enrichment (6-mer frequency, TF over GST control) with EHF. The binding signal with SPI1 was 1.02 fold enrichment (6-mer frequency, TF over GST control); in the assay with SPIB, 1.02 fold enrichment (6-mer frequency, TF over GST control); with ELK3, 1.12 fold enrichment (6-mer frequency, TF over GST control); with FEV, 1.01 fold enrichment (6-mer frequency, TF over GST control); with ETV5, 1.09 fold enrichment (6-mer frequency, TF over GST control); with HSF1, 1.21 fold enrichment (6-mer frequency, TF over GST control). In addition, the binding signal with SPIC is 1.13 fold enrichment (6-mer frequency, TF over GST control); with ELF4, 1.09 fold enrichment (6-mer frequency, TF over GST control); with ELK4 it was 1.17 fold enrichment (6-mer frequency, TF over GST control); with ETV2 it was 1.12 fold enrichment (6-mer frequency, TF over GST control); with CRX, 1.52 fold enrichment (6-mer frequency, TF over GST control); with ETV1, 1.12 fold enrichment (6-mer frequency, TF over GST control).
